This is part of a sample that, as a whole, favours compounds with a hit. Of some 79,000 tested, about 15% had one in any assay. Rule as the data show it: active = growth inhibition above about 70%; inactive = the rest.
Key:
[1] = NCI Yeast Anticancer Drug Screen. Data for the rad50 strain (AID 155);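 also: 0% = growth of vehicle-only cultures of the same strain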; settings: S. cerevisiae rad50 strain growth inhibition; at 50.0 µM; hits give high values
Procedure, shortened: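 Growth of the mutant yeast was measured after compound exposure and referenced to vehicle-treated cultures.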

[2] = NCI Yeast Anticancer Drug Screen. Data for the mec2-1 strain (AID 157); settings: S. cerevisiae mec2-1 strain, at 50.0 µM, hits give high values
Procedure, shortened: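 mec2-1 yeast strain, carrying an alteration in DNA damage repair or cell cycle control, was exposed to compounds; growth inhibition was measured relative to vehicle-treated controls.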

[3] = NCI Yeast Anticancer Drug Screen. Data for the sgs1 mgt1 strain (AID 161);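 also: 0% = growth of cultures given vehicle only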; settings: S. cerevisiae sgs1 mgt1 strain, at 50.0 µM, hits give high values
Procedure, shortened: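 Yeast cells carrying a defined DNA-repair defect were exposed to test compounds. Growth inhibition was measured relative to vehicle-treated controls.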

[4] = NCI Yeast Anticancer Drug Screen. Data for the cln2 rad14 strain (AID 165);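 also: 0% = growth equal to vehicle treated cultures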; settings: S. cerevisiae cln2 rad14 strain, at 50.0 µM, hits give high values
Procedure, shortened: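 Yeast carrying cln2 and rad14 alterations (cell cycle control and DNA damage repair) were exposed to compounds. Growth inhibition was measured against vehicle-treated controls.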

[5] = NCI Yeast Anticancer Drug Screen. Data for the bub3 strain (AID 167); settings: S. cerevisiae bub3 mutant strain, at 50.0 µM, hits give high values
Procedure, shortened: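 Whole-cell yeast assay. The mutant strain was incubated with compounds, and growth inhibition was determined by comparison with vehicle-treated cells.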

[6] = NCI Yeast Anticancer Drug Screen. Data for the mlh1 rad18 strain (AID 175); settings: S. cerevisiae mlh1 rad18 strain growth inhibition; at 50.0 µM; hits give high values
Procedure, shortened: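 Growth inhibition of the yeast strain was measured after compound exposure and expressed relative to vehicle-treated controls. The strain carries defined defects in DNA damage repair.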

Measured: growth inhibition

O=C1CN(C=C(C(=O)c2ccccc2)C(=O)c2ccccc2)C(=S)N1
inactive: [1] -61.5% | [2] -31.7% | [3] -19.2% | [4] -39% | [5] -8.2% | [6] -30.4%

O=C(O)COc1cccc2ccccc12
inactive: [1] 5.25% | [2] -18.6% | [3] -0.7% | [4] -24.6% | [5] 1.75% | [6] 14.7%

CN(C)c1ccc(/C=N/NC(=O)c2ccccc2NC(=O)c2ccccc2)cc1
inactive: [1] -1.65% | [2] -20.3% | [3] -11.6% | [4] -19.8% | [5] 14.9% | [6] 3.4%

CC(NC(=O)c1ccccc1)C(=O)O (stereo unspecified)
inactive: [1] 25.4% | [2] -6.4% | [3] -26.6% | [4] -24.2% | [5] 0.6% | [6] 27.7%

COC(=O)/C=C(/C(=O)OC)c1c(C)c(C)c2c(C)cc(C)cc(C)c1-2
inactive: [1] 20.7% | [2] 14.4% | [3] 3.8% | [4] 17.4% | [5] 34.9% | [6] 22.2%

COC[N+](C)(C)C
inactive: [1] -2.55% | [2] -6.25% | [3] -7.6% | [4] 2.4% | [5] 7.2% | [6] 10.5%

Cc1ccc(N=Cc2ccccc2O)cc1.[Co]
inactive: [1] -18.9% | [2] 14.9% | [3] -2.75% | [4] 14.2% | [5] 1.45% | [6] -11.1%

Cc1cccc(C2ON=C(c3ccccc3)N2C23CC4CC(CC(C4)C2)C3)c1 (stereo unspecified)
inactive: [1] -20.8% | [2] -0.35% | [3] -22.1% | [4] -2.45% | [5] 0.75% | [6] -33.5%

O=C1C2C3C=CC(O3)C2C(=O)N1N=C1CCCCC1 (stereo unspecified)
inactive: [1] 10.4% | [2] 13.2% | [3] 14.2% | [4] 8.65% | [5] 12.6% | [6] 19.4%

C#CCN
inactive: [1] 9.25% | [2] 2% | [3] 2.8% | [4] 3.75% | [5] 8.05% | [6] -12.7%

CC1(C)C2CCC(I)(C2)C1I (stereo unspecified)
inactive: [1] 10.9% | [2] 0.45% | [3] -17.3% | [4] -15.8% | [5] 1.55% | [6] 10.3%

CC1(C)[C@@H]2CC[C@]1(C)[C@H](OC(=O)/C=C/c1ccccc1)C2
inactive: [1] 1.9% | [2] -39.8% | [3] -11.4% | [4] 8.5% | [5] -16% | [6] -1.5%

COc1ccc2c(=O)c(Cc3c[nH]c4ccccc34)coc2c1
inactive: [1] 27.6% | [2] 12% | [3] 29% | [4] -35.6% | [5] 9.85% | [6] 19.2%

CCOC(=O)C1(C)CCC(C(=O)OC)C1=O (stereo unspecified)
inactive: [1] -36.1% | [2] -31.1% | [3] -54.8% | [4] -5.45% | [5] -59.6% | [6] -18.1%

O=C(Nc1ccc(Cl)cc1)NS(=O)(=O)c1coc2ccccc2c1=O
inactive: [1] 9.65% | [2] 7.3% | [3] -5.75% | [4] 18.6% | [5] 11.6% | [6] 23.1%

COC(=O)COc1ccccc1[N+](=O)[O-]
inactive: [1] -0.15% | [2] 2.55% | [3] 0.6% | [4] 3.7% | [5] 5.25% | [6] 4.45%

Nc1ccccc1N1C(=O)C(Cl)=C(Cl)C1=O
inactive: [1] 39.5% | [2] 5.4% | [3] 21.5% | [4] 14.2% | [5] 3% | [6] 44%

CC(=O)CCCS(=O)(=O)c1ccccc1
inactive: [1] -1.5% | [2] 14.9% | [3] 0.9% | [4] -12.7% | [5] -3.8% | [6] 5.2%

COc1cc(C(C)S(=O)(=O)c2ccc(C)cc2)ccc1O (stereo unspecified)
inactive: [1] -2.95% | [2] -9.3% | [3] 8.65% | [4] 6.5% | [5] 3.2% | [6] 9.45%

CC(SC(=S)Nc1ccc(Cl)cc1)C(=O)O (stereo unspecified)
inactive: [1] 39.5% | [2] 1.15% | [3] 24.8% | [4] -42% | [5] 4.8% | [6] 12.3%

O=C(Nc1nc(=S)[nH][nH]1)C(=O)C(c1cnc2ccc([N+](=O)[O-])cc2n1)[N+](=O)[O-] (stereo unspecified)
inactive: [1] -4.5% | [2] -26% | [3] -14.3% | [4] 7.9% | [5] -0.6% | [6] 3.2%
